Read-out in assay [1]: Human Leukocyte Antigen - DR isotype (HLADR), HLA-DRA (gene 3122)
The assay can be described thus: BSK_BE3C_HLADR: BioMAP Diversity Plus: BE3C Assay for Human Leukocyte Antigen - DR isotype (HLADR) Biomarker Activity (AID 2283032). Conditions: primary human bronchial epithelial cells; actives raise or lower the signal. The essentials:
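Cell-surface HLA-DR ELISA readout at 24 h after dosing in the BE3C primary human lung bronchial epithelial system; gain or loss of signal against DMSO, with parallel sulforhodamine B staining of total protein for overt cytotoxicity.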

Read-out in assay [2]: Vascular cell adhesion molecule 1 (VCAM1), VCAM1 (gene 7412)
The assay can be described thus: BSK_4H_VCAM1: BioMAP Diversity Plus: 4H Assay for Vascular cell adhesion molecule 1 (VCAM1) Biomarker Activity (AID 2283033).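 As to outcome: cell-surface VCAM-1 protein measured by ELISA.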 Conditions: primary human endothelial cells (HUVEC); actives raise or lower the signal. A digest of the protocol:
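VCAM-1 ELISA read 24 h after chemical dosing of HUVEC in the BioMAP 4H system, with gain or loss of signal fitted relative to DMSO. Parallel SRB staining (560 nm) checked overt cytotoxicity.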

Read-out in assay [3]: Interferon-gamma inducible Protein 10 (IP10), CXCL10 (gene 3627)
The assay can be described thus: BSK_BE3C_IP10: BioMAP Diversity Plus: BE3C Assay for Interferon-gamma inducible Protein 10 (IP10) Biomarker Activity (AID 2283034). Conditions: primary human bronchial epithelial cells; actives raise or lower the signal. The essentials:
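IP-10 quantified by ELISA in human primary bronchial epithelial cell cultures at 24 hours post-dosing. Gain or loss of signal fitted relative to DMSO; parallel SRB staining assessed overt cytotoxicity.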

Read-out in assay [4]: Monokine induced gamma interferon (MIG), CXCL9 (gene 4283)
Nature of the assay: BSK_BE3C_MIG: BioMAP Diversity Plus: BE3C Assay for Monokine induced gamma interferon (MIG) Biomarker Activity (AID 2283035). Conditions: primary human bronchial epithelial cells; actives raise or lower the signal. The essentials:
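ELISA quantified MIG after 24 h exposure of primary bronchial epithelial cultures, analysed in both directions relative to DMSO. Cytotoxicity tracked in parallel cultures by sulforhodamine B staining.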

Read-out in assay [5]: Transforming growth factor beta 1 (TGFb1), TGFB1 (gene 7040)
Nature of the assay: BSK_BE3C_TGFb1: BioMAP Diversity Plus: BE3C Assay for Transforming growth factor beta 1 (TGFb1) Biomarker Activity (AID 2283036;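 also: TGF-b1 protein level measured by ELISA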). Conditions: primary human bronchial epithelial cells; actives raise or lower the signal. A digest of the protocol: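 ELISA readout of TGF-b1 from human lung bronchial epithelial primary cells, taken 24 h post-treatment. Gain or loss of signal fitted relative to DMSO baseline, with parallel SRB staining for overt cytotoxicity.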

Read-out in assay [6]: Plasminogen activator inhibitor-1 (PAI1), SERPINE1 (gene 5054)
Nature of the assay: BSK_BE3C_PAI1: BioMAP Diversity Plus: BE3C Assay for Plasminogen activator inhibitor-1 (PAI1) Biomarker Activity (AID 2283037). Conditions: primary human bronchial epithelial cells; actives raise or lower the signal. The essentials: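 PAI-1 was measured by ELISA in human primary bronchial epithelial cultures 24 h after chemical dosing, with cytotoxicity checked by SRB total-protein staining in parallel cultures. Activity was fitted in both directions relative to DMSO.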

Read-out in assay [7]: urokinase plasminogen activator (uPA), PLAU (gene 5328)
The assay can be described thus: BSK_BE3C_uPA: BioMAP Diversity Plus: BE3C Assay for urokinase plasminogen activator (uPA) Biomarker Activity (AID 2283038).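 As to outcome: uPA protein level quantified by ELISA in cell cultures; uPA read one day after compound addition.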 Conditions: primary human bronchial epithelial cells; actives raise or lower the signal. The essentials:
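ELISA for uPA on human primary bronchial epithelial cultures 24 h post-treatment, gain or loss against DMSO. Parallel SRB staining (0.1% after 10% TCA fixation, 560 nm) assessed overt cytotoxicity.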

Read-out in assay [8]: Urokinase-type plasminogen activator receptor (uPAR), PLAUR (gene 5329)
Nature of the assay: BSK_BE3C_uPAR: BioMAP Diversity Plus: BE3C Assay for Urokinase-type plasminogen activator receptor (uPAR) Biomarker Activity (AID 2283039).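 Also: cells exposed to compound for one day before measurement.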 Conditions: primary human bronchial epithelial cells; actives raise or lower the signal. The essentials: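 uPAR levels were measured by ELISA after 24 h compound treatment of primary human bronchial epithelial cells, fitted in both directions relative to DMSO. Parallel SRB staining served as the cytotoxicity read-out.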

Read-out in assay [9]: Interleukin-6 (IL6), IL6 (gene 3569)
The assay can be described thus: BSK_CASM3C_IL6: BioMAP Diversity Plus: CASM3C Assay for Interleukin-6 (IL6) Biomarker Activity for (AID 2283040). The following applies: primary human coronary artery smooth muscle cells; actives raise or lower the signal.

Read-out in assay [10]: Tissue plasminogen activator (tPA), PLAT (gene 5327)
The assay can be described thus: BSK_BE3C_tPA: BioMAP Diversity Plus: BE3C Assay for Tissue plasminogen activator (tPA) Biomarker Activity (AID 2283041).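 As to outcome: tPA level quantified by ELISA one day after compound addition.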 Conditions: primary human bronchial epithelial cells; actives raise or lower the signal. The essentials: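 tPA measured by ELISA 24 h after dosing human primary bronchial epithelial cells (BE3C system). Changes in either direction were fitted against DMSO. Parallel cultures were stained with SRB to flag overt cytotoxicity.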

Read-out in assay [11]: Interleukin-8 (IL8), CXCL8 (gene 3576)
Nature of the assay: BSK_CASM3C_IL8: BioMAP Diversity Plus: CASM3C Assay for Interleukin-8 (IL8) Biomarker Activity (AID 2283042).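 Also: IL-8 protein level quantified by ELISA.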 The following applies: primary human coronary artery smooth muscle cells; actives raise or lower the signal.

Read-out in assay [12]: Human Leukocyte Antigen - DR isotype (HLADR), HLA-DRA (gene 3122)
The assay can be described thus: BSK_CASM3C_HLADR: BioMAP Diversity Plus: CASM3C Assay for Human Leukocyte Antigen - DR isotype (HLADR) Biomarker Activity (AID 2283043).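 Also: cell-surface HLA-DR protein level quantified by ELISA.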 The following applies: primary human coronary artery smooth muscle cells; actives raise or lower the signal.

Read-out in assay [13]: Macrophage colony-stimulating factor (MCSF), CSF1 (gene 1435)
Nature of the assay: BSK_CASM3C_MCSF: BioMAP Diversity Plus: CASM3C Assay for Macrophage colony-stimulating factor (MCSF) Biomarker Activity (AID 2283044).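 Also: M-CSF protein amount quantified by ELISA after 24 h exposure.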 Conditions: primary human coronary artery smooth muscle cells; actives raise or lower the signal.

Read-out in assay [14]: Low-density lipoprotein receptor (LDLR), LDLR (gene 3949)
Nature of the assay: BSK_CASM3C_LDLR: BioMAP Diversity Plus: CASM3C Assay for Low-density lipoprotein receptor (LDLR) Biomarker Activity (AID 2283045).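 Also: LDLR protein level on the cell surface quantified by ELISA.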 Conditions: primary human coronary artery smooth muscle cells; actives raise or lower the signal.

Read-out in assay [15]: Monocyte Chemoattractant Protein-1 (MCP1), CCL2 (gene 6347)
Nature of the assay: BSK_CASM3C_MCP1: BioMAP Diversity Plus: CASM3C Assay for Monocyte Chemoattractant Protein-1 (MCP1) Biomarker Activity (AID 2283046).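 Also: MCP-1 level quantified by ELISA 24 h after dosing.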 Conditions: primary human coronary artery smooth muscle cells; actives raise or lower the signal.

Assay [16] is described as follows: BSK_CASM3C_Proliferation: Cell Proliferation Assessment in the BioMAP Diversity Plus: CASM3C Assay (AID 2283047).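 Also: sulforhodamine B total protein stain as relative cell number at 560 nm; sub-confluent cells exposed 48 h before staining; fitted both ways against DMSO so gain or loss of cell number.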 Conditions: primary human coronary artery smooth muscle cells.
Read-out in assay [17]: Monokine induced gamma interferon (MIG), CXCL9 (gene 4283)
The assay can be described thus: BSK_CASM3C_MIG: BioMAP Diversity Plus: CASM3C Assay for Monokine induced gamma interferon (MIG) Biomarker Activity (AID 2283048).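 Also: MIG protein level measured by ELISA.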 The following applies: primary human coronary artery smooth muscle cells; actives raise or lower the signal.

Read-out in assay [18]: serum amyloid A (SAA), SAA1 (gene 6288)
The assay can be described thus: BSK_CASM3C_SAA: BioMAP Diversity Plus: CASM3C Assay for serum amyloid A (SAA) Biomarker Activity (AID 2283049).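 Also: SAA protein level quantified by ELISA.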 Conditions: primary human coronary artery smooth muscle cells; actives raise or lower the signal.

The nature of assay [19]: BSK_CASM3C_SRB: Viability Assessment in the BioMAP Diversity Plus: CASM3C Assay (AID 2283050). The following applies: primary human coronary artery smooth muscle cells.
Read-out in assay [20]: Thrombomodulin, THBD (gene 7056)
Nature of the assay: BSK_CASM3C_Thrombomodulin: BioMAP Diversity Plus: CASM3C Assay for Thrombomodulin Biomarker Activity (AID 2283051).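 Also: thrombomodulin protein level measured by ELISA 24 h after dosing.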 The following applies: primary human coronary artery smooth muscle cells; actives raise or lower the signal.

Structures are written as SMILES. Where a structure was tested more than once in an assay, its records may differ in their call. Activity calls are given as the source filed them. The calls were made as follows: active = hit-call score of the fitted dose curve at least 0.9, where 1 is the maximum; inactive = score below 0.9.

Consider `CCOc1ccc2[nH]cc(C(=O)NCc3ccccc3)c(=O)c2n1`, for which the result in assay [1], in [2], in [3], in assay [4], in assay [5] and in [6] was inactive. The outcome in [7], in [8], in [9], in assay [10], in assay [11] and in [12] was inactive. Also, the result in assay [13], in [14], in [15], in [16], in assay [17] and in [18] was inactive. Also, the outcome in [19] and in assay [20] was inactive.
For the molecule `CCCCCCCC1CCC(=O)O1` (stereo not given), the outcome in [1], in assay [2], in assay [3], in assay [4], in [5] and in assay [6] was inactive. Moreover, the outcome in assay [7], in assay [8], in assay [9], in assay [10], in assay [11] and in [12] was inactive. In addition, the outcome in [13], in assay [14], in [15], in assay [16], in [17] and in assay [18] was inactive. For the same molecule, the outcome in [19] and in [20] was inactive.
Usually AC50 stands for the concentration giving half of the maximal activity seen. Regarding `COc1cc(C(C)C)c2c(c1)S(=O)(=O)N(COc1cc(=O)n3cccc(OCCN4CCCCC4)c3n1)C2=O`, the concentration at half-maximal activity (AC50) was 6.88 µM (active) in assay [1]; 5 µM (active) in assay [2]; 7.41 µM (active) in assay [3]; 8.4 µM (active) in [6]; 8.13 µM (active) in assay [7]; 3 µM (active) in assay [10]. Besides, the AC50 in assay [14] was 3.65 µM (active); in assay [16], 6.18 µM (active). The outcome in [4], in assay [5], in [8], in [9], in assay [11] and in assay [12] was inactive. In addition, the outcome in assay [13], in [15], in assay [17], in [18], in assay [19] and in [20] was inactive.
In the case of `FC(F)C(F)(F)COCC1CO1` (stereo not given), in [1], the AC50 is 45.8 µM (active). The result in [1], in assay [2], in [3], in assay [4], in assay [6] and in assay [7] was inactive. Moreover, the outcome in assay [8], in assay [9], in assay [10], in [11], in assay [12] and in assay [13] was inactive. For the same molecule, the result in assay [14], in [15], in assay [16], in [17], in assay [18] and in assay [19] was inactive. For the same molecule, the result in assay [20] was inactive.
For the molecule `C[C@]12C=CC(=O)C=C1CC[C@H]1[C@@H]3C[C@@H](O)[C@](O)(C(=O)CO)[C@@]3(C)C[C@H](O)[C@@]12F`, the outcome in assay [1], in [2], in [3], in [4], in [5] and in assay [6] was inactive. In addition, the outcome in assay [7], in assay [8], in [10], in assay [14], in assay [16] and in assay [17] was inactive. In assay [19], the outcome was inactive. The half-maximal activity concentration (AC50) in assay [9] is 0.356 µM (active); in assay [11] it was 0.246 µM (active); in assay [12], 0.148 µM (active); in assay [13] it was 0.417 µM (active); in assay [15], 0.148 µM (active); in assay [18], 0.354 µM (active). In addition, the half-maximal activity concentration (AC50) in assay [20] was 3.97 µM (active).
Regarding `Cc1cccc(O)c1C`, the result in assay [1], in assay [2], in [3], in assay [4], in assay [5] and in assay [6] was inactive. The outcome in assay [7], in assay [8], in assay [9], in assay [10], in [11] and in [12] was inactive. The outcome in [13], in assay [14], in assay [15], in assay [16], in [17] and in [18] was inactive. Also, the result in [19] and in [20] was inactive.
Take `Nc1ccn([C@@H]2O[C@H](CO)[C@@H](O)[C@@H]2O)c(=O)n1`: the result in assay [1], in assay [2], in assay [3], in [4], in assay [5] and in assay [6] was inactive. Also, the outcome in assay [7], in [8], in [9], in assay [10], in assay [11] and in [12] was inactive. Also, the outcome in assay [13], in [14], in [15], in assay [17], in assay [18] and in assay [19] was inactive. In assay [20], the outcome was inactive. Moreover, in assay [16], the AC50 was 0.148 µM (active).
